# Source: ChEMBL document CHEMBL3988442, “University of Dundee, Small-Polar-MMV Screening Library” (2021)
# Species: Homo sapiens
# Experiment: To identify inhibition of the IFN signalling (Jak-Stat) pathway via expression of an eGFP reporter gene under the control of an IFN-stimulated response element (ISRE) containing MxA promoter.
# Format: functional
# Set-up: scale not given: direction of the effect not stated beside the values
# Conditions: 30 µM
row,Structure (SMILES),Percent Effect [%]
1,CC(C)c1nc(C2CCCN(C(=O)c3ccnc(N(C)C)c3)C2)no1 (centres undefined),26.1
2,Cc1cnc(CN2CCCC(c3cc(C(N)=O)[nH]n3)C2)cn1 (centres undefined),6.6
3,CC(NC(=O)NCc1cccc(Cl)c1)(C(=O)O)c1ccco1 (centres undefined),-2.55
4,Cc1cnn(CC2CCCN2C(=O)c2cccnc2N(C)C)c1 (centres undefined),-17.9
